Calls of active or inactive are those of the source. The calls were made as follows: active = hit-call score of the fitted dose curve at least 0.9, where 1 is the maximum; inactive = score below 0.9.
assay: CCTE_Shafer_MEA_acute_burst_number: CCTE's Neural Acute Assay for Single-Electrode Bursts, Shafer Lab (AID 2284013)
Description: CCTE_Shafer_MEA_acute assay is conducted using Axion Biosystems 48 well microelectrode array (MEA) plates and Maestro recording system. Each well of the MEA plate contains a grid of 16 microelectrodes embedded in the culture surface. Electrically active cells, such as neurons, can be cultured over the electrodes, and electrical activity in these cells can be recorded extracellularly. The spontaneous firing of neurons is captured from each electrode on a microsecond timescale providing both temporally and spatially precise data. […] The CCTE_Shafer_MEA_acute assay uses primary cultures of rat cortical neurons. As these cultures mature over time, neural networks develop functional activity and form cohesive networks in which electrical activity can be highly coordinated. Baseline 40-minute recordings are made on days post-plating 13 or 15, followed by a secondary 40-minute recording after chemical exposure.CCTE_Shafer_MEA_acute_burst_number is a component of the CCTE_Shafer_MEA_acute assay. It measures the total number of single-electrode bursts (temporally-clustered groups of action potential firing) during a recording in a microelectrode array (MEA) using Axion Biosystems Maestro 768 channel amplifier with the AxIS adaptive spike detector. The recordings before and after chemical treatment are used to calculate a percent change in the burst number in each well.Data from the assay component CCTE_Shafer_MEA_acute_burst_number was analyzed into 1 assay endpoint. This assay endpoint, CCTE_Shafer_MEA_acute_burst_number, was analyzed in the negative analysis fitting direction relative to DMSO as the negative control and baseline of activity. Using a type of functional reporter, gain or loss-of-signal activity can be used to understand electrical activity.
Spontaneous activity in the cortical cultures was recorded using an Axion Biosystems Maestro 768 channel amplifier and Axion Integrated Studios (AxIS) v1.8 (or later) software. The amplifier recorded from all channels simultaneously (gain = 1200 x; sampling rate = 12.5 kHz/channel): raw signals were filtered with a Butterworth band-pass filter (300-5000 Hz), which filters out slower local field potentials leaving only fast potentials, i.e., "spikes", arising from extracellular currents associated with action potentials (Pine 2006; Wheeler and Nam 2011). On-line spike detection of filtered signals was conducted with the AxIS adaptive spike detector, using a threshold of 8x the root mean squared (rms) noise on each channel. Any electrodes with rms noise levels greater than 5 uV were grounded (e.g., no data were recorded). Once grounded, an electrode was grounded for the duration of the experiment. All recordings were conducted at 37 C. Wells were deemed usable if on the day of the exposure >/= 10 electrodes were active (defined as >/= 5 spikes/min). On DIV 13 or 15, a minimum of three wells from one cortical culture preparation were treated with each compound (0.03-40 uM). Prior to recording baseline activity, each mwMEA plate was placed in the Maestro at 37 C and allowed to sit for 20 min while firing rates stabilized. Baseline activity (40 min) was recorded before the addition of each compound. An additional 40 min of spontaneous activity was recorded in the presence of each compound. Changes in network parameters relative to baseline were assessed following compound treatment.

Compound	outcome	AC50
CCCCC(CC)C(=O)OCCOCCOCCOC(=O)C(CC)CCCC (stereo not drawn)	inactive	–
c1ccc(C(O[C@@H]2CCCN(CCc3ccc4c(c3)OCO4)C2)c2ccccc2)cc1	inactive	–
CC(C)C(=O)Nc1ccc([N+](=O)[O-])c(C(F)(F)F)c1	inactive	–
CCc1ccc(O)c(C(C)(C)C)c1	–	1030 nM (active)
CC[C@H](C)C(=O)O[C@H]1C[C@H](O)C=C2C=C[C@H](C)[C@H](CC[C@@H](O)C[C@@H](O)CC(=O)O)[C@H]21	inactive	–
CCCCCCCC/C=C\CCCCCCCC(=O)OC[C@@H](O)[C@H]1OC[C@H](O)[C@H]1O	inactive	–
OCc1ccccc1	inactive	–
COc1cc(C(C)C)c2c(c1)S(=O)(=O)N(COc1cc(=O)n3cccc(OCCN4CCCCC4)c3n1)C2=O	inactive	–
Cc1ncc([C@@H](CCCCCCc2ccc3c(n2)NCCC3)CC(=O)O)cn1	inactive	–
CCCCCCCC1CCC(=O)O1 (stereo not drawn)	inactive	–
C=CCc1cc(S(=O)(=O)c2ccc(O)c(CC=C)c2)ccc1O	inactive	–
COCc1nnc(-c2ccc[n+]([O-])c2)n1-c1c(Cl)c(Cl)cc2[nH]c(=O)c(=O)[nH]c12	inactive	–
c1ccc2cc3ccccc3cc2c1	–	7.5 nM (active)
OC(CCl)CCl	inactive	–
Cn1c(=O)c2[nH]cnc2n(C)c1=O	inactive	–
O=S(=O)(O)c1ccc(N=Nc2c(O)ccc3cc(S(=O)(=O)O)ccc23)cc1	inactive	–
COc1cc2c(c(OC)c1OC)-c1ccc(OC)c(=O)cc1[C@@H](NC(C)=O)CC2	–	34000 nM (active)
CCCc1ccccc1	inactive	–

— PubChem BioAssay (EPA / NIEHS)
